# Assay results reported in publication PMC7862700, “An all-to-all approach to the identification of sequence-specific readers for epigenetic DNA modifications on cytosine”.
# What was measured:
# Assay in all cases: DAPPL (digital affinity profiling via proximity ligation, sequencing); 10 mM Tris-HCl pH 7.5, 50 mM NaCl, 1 mM DTT, 4% glycerol, room temperature, 30 min; GST-TFs on glutathione beads, 16-mer random dsDNA library, 0.1% formaldehyde crosslink after washing; high values mean tight binding
# [1] = molecular target: T1, FLI1 (Homo sapiens, UniProt Q01543 1-452); conditions: protein: recombinant; tags: N-terminal GST; dsDNA, one strand shown
# T1 sequence: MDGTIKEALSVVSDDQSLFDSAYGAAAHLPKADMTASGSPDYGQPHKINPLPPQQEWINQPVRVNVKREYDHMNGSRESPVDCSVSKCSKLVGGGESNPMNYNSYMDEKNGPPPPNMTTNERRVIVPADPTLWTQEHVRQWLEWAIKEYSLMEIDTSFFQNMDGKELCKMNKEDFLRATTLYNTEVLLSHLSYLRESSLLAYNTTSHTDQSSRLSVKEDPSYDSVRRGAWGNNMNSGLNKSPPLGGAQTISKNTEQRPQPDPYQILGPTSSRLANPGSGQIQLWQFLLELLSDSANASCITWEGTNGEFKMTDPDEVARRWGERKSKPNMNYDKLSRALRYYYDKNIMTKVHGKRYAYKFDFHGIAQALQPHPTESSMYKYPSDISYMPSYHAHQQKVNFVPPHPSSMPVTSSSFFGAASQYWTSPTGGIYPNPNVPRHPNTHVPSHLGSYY
# Procedure, shortened: (§1)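 GST fusions of human transcription factors were expressed in yeast and captured with glutathione beads. Once given DNA barcodes and pooled alongside a tag-only sample, they were incubated for 30 min at room temperature with 200 nmole of a random double-stranded 16-mer DNA library in Tris/NaCl/DTT/glycerol buffer, then washed, crosslinked (0.1% formaldehyde), proximity-ligated, PCR-amplified and sequenced on an Illumina NextSeq500. The binding signal of each hexamer is its read frequency for a factor divided by its frequency for the tag-only sample.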
# [2] = molecular target: T2, ELK1 (Homo sapiens, UniProt P19419 1-428); conditions: protein: recombinant; tags: N-terminal GST; dsDNA, one strand shown
# T2 sequence: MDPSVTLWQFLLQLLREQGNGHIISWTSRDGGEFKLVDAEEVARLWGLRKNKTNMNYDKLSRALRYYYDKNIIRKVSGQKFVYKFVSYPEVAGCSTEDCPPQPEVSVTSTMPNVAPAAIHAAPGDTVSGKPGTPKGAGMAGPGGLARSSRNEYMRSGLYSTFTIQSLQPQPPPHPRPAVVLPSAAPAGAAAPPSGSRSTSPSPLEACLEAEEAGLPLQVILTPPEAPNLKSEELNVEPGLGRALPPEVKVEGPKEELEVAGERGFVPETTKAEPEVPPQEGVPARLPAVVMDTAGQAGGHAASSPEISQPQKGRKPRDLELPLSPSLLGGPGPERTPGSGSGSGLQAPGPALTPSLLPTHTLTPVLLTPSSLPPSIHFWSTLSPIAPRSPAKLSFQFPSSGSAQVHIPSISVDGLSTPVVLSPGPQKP
# Procedure, shortened: as §1
# [3] = molecular target: T3, GABPA (Homo sapiens, UniProt Q06546 1-454); conditions: protein: recombinant; tags: N-terminal GST; dsDNA, one strand shown
# T3 sequence: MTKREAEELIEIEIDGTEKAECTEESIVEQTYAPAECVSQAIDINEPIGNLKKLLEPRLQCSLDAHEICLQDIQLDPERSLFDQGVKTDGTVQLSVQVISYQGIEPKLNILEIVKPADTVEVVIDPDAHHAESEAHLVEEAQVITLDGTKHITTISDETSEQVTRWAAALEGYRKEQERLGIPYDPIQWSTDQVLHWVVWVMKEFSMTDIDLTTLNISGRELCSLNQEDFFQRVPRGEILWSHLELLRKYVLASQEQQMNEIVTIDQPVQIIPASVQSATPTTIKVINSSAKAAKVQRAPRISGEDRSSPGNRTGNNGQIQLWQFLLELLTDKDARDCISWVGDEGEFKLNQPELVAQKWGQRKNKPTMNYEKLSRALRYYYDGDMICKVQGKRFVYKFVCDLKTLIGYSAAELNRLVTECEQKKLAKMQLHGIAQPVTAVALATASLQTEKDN
# Procedure, shortened: as §1
# [4] = molecular target: T4, ERG (Homo sapiens, UniProt P11308 1-479); conditions: protein: recombinant; tags: N-terminal GST; dsDNA, one strand shown
# T4 sequence: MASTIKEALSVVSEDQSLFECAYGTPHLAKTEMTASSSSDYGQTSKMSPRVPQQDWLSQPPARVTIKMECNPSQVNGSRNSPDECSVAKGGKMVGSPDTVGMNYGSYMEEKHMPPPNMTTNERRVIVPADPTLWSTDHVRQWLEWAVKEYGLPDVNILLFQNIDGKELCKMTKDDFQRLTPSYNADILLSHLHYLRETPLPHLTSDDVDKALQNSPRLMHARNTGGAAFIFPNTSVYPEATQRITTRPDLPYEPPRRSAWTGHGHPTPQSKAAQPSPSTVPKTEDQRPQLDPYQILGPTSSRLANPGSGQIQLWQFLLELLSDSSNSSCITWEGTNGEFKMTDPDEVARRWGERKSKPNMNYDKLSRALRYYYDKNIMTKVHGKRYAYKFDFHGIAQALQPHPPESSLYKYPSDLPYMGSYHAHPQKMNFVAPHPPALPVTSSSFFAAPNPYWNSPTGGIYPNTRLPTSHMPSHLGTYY
# Procedure, shortened: as §1
# [5] = molecular target: ELF1 (Homo sapiens, UniProt P32519 1-619); conditions: protein: recombinant; tags: N-terminal GST; dsDNA, one strand shown
# ELF1, sequence (P32519 whole entry): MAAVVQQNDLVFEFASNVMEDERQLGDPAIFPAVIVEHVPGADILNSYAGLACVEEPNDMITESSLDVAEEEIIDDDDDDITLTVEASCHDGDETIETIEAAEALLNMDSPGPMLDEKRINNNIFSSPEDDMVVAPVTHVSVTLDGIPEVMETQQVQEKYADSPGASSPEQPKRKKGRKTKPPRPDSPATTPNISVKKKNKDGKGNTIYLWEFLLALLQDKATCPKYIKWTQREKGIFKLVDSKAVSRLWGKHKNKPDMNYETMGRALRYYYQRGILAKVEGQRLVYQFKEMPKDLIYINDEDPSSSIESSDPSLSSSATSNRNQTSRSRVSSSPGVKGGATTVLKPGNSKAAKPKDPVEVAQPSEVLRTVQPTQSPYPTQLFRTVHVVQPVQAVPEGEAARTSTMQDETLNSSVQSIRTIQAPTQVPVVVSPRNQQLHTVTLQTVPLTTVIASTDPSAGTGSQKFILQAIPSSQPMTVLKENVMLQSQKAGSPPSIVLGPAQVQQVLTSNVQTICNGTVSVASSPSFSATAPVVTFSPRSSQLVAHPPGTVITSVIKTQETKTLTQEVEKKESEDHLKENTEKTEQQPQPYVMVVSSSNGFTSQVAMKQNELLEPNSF
# Procedure, shortened: as §1
# [6] = molecular target: T5, EHF (Homo sapiens, UniProt Q9NZC4 1-300); conditions: protein: recombinant; tags: N-terminal GST; dsDNA, one strand shown
# T5 sequence: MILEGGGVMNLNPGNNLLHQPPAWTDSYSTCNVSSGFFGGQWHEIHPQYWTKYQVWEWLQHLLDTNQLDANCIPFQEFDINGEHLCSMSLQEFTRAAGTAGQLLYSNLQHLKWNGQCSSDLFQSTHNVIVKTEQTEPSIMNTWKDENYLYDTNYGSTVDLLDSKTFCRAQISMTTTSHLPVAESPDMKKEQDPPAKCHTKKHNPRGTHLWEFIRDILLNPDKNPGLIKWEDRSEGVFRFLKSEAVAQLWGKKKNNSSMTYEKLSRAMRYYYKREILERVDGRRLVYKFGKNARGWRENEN
# Procedure, shortened: as §1
# [7] = molecular target: SPI1 (Homo sapiens, UniProt P17947 1-270); conditions: protein: recombinant; tags: N-terminal GST; dsDNA, one strand shown
# Procedure, shortened: as §1
# [8] = molecular target: SPIB (Homo sapiens, UniProt Q01892 1-262); conditions: protein: recombinant; tags: N-terminal GST; dsDNA, one strand shown
# SPIB, sequence (Q01892 whole entry): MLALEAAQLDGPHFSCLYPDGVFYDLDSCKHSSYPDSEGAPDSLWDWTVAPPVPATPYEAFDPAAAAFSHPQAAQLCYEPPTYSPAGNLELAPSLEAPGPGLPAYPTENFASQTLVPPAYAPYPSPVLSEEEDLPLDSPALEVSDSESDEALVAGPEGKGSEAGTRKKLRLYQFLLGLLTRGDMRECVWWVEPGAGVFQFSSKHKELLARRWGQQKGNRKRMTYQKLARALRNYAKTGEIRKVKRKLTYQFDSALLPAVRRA
# Procedure, shortened: as §1
# [9] = molecular target: T6, ELK3 (Homo sapiens, UniProt P41970 1-407); conditions: protein: recombinant; tags: N-terminal GST; dsDNA, one strand shown
# T6 sequence: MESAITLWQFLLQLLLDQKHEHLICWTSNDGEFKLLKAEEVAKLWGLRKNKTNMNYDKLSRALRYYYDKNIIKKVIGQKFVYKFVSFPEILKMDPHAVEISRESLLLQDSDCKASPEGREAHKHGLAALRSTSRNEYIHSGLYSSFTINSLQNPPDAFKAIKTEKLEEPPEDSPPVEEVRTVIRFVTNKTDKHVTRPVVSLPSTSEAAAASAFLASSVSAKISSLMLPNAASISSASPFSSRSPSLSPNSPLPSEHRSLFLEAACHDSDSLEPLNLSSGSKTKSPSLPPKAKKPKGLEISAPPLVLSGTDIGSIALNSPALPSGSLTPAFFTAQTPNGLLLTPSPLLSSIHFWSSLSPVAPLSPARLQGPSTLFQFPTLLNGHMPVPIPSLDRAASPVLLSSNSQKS
# Procedure, shortened: as §1
# [10] = molecular target: T7, FEV (Homo sapiens, UniProt Q99581 1-238); conditions: protein: recombinant; tags: N-terminal GST; dsDNA, one strand shown
# T7 sequence: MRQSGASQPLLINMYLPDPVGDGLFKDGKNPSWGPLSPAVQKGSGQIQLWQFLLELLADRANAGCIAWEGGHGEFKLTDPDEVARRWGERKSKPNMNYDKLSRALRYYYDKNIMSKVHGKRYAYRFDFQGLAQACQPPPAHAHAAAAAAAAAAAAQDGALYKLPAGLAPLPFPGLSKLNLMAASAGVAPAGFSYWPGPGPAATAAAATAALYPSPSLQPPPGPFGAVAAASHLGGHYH
# Procedure, shortened: as §1
# [11] = molecular target: ETV5 (Homo sapiens, UniProt P41161 1-510); conditions: protein: recombinant; tags: N-terminal GST; dsDNA, one strand shown
# ETV5, sequence (P41161 whole entry): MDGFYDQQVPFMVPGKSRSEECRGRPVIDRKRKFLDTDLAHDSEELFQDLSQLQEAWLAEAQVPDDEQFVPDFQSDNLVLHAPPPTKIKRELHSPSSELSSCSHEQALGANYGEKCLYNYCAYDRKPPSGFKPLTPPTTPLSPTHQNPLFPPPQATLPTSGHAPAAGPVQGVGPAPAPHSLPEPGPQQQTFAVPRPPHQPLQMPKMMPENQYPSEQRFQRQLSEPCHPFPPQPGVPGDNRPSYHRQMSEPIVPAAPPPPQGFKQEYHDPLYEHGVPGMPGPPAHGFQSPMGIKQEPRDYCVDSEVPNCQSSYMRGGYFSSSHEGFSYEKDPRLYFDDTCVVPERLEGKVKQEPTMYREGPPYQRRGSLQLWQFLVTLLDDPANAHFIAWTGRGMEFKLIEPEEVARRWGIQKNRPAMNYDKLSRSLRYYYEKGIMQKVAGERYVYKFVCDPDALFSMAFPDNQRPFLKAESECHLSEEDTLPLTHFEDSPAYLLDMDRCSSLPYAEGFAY
# Procedure, shortened: as §1
# [12] = molecular target: HSF1 (Homo sapiens, UniProt Q00613 1-529); conditions: protein: recombinant; tags: N-terminal GST; chain copies: 3; dsDNA, one strand shown
# HSF1, sequence (Q00613 whole entry): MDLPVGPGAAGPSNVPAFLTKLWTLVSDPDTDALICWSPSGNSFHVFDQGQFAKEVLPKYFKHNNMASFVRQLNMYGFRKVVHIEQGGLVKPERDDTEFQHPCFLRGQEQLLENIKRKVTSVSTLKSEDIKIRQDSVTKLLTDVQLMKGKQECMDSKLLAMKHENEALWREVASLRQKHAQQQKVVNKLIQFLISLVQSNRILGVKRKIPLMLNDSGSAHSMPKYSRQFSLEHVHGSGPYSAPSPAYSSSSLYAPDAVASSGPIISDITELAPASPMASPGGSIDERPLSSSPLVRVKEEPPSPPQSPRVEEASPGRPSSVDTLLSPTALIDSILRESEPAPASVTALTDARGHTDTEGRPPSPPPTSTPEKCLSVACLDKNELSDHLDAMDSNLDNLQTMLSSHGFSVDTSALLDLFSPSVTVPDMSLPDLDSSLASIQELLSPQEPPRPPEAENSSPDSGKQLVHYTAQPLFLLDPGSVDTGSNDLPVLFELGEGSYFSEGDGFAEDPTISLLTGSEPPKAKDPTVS
# Procedure, shortened: as §1
# [13] = molecular target: T8, SPIC (Homo sapiens, UniProt Q8N5J4 1-248); conditions: protein: recombinant; tags: N-terminal GST; dsDNA, one strand shown
# T8 sequence: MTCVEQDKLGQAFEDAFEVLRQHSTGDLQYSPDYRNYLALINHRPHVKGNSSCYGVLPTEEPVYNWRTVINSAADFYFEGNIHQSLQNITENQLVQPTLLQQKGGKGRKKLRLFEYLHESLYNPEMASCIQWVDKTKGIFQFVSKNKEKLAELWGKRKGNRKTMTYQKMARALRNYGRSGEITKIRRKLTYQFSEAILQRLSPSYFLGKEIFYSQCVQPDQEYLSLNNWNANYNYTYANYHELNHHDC
# Procedure, shortened: as §1
# [14] = molecular target: ELF4 (Homo sapiens, UniProt Q99607 1-663); conditions: protein: recombinant; tags: N-terminal GST; dsDNA, one strand shown
# ELF4, sequence (Q99607 whole entry): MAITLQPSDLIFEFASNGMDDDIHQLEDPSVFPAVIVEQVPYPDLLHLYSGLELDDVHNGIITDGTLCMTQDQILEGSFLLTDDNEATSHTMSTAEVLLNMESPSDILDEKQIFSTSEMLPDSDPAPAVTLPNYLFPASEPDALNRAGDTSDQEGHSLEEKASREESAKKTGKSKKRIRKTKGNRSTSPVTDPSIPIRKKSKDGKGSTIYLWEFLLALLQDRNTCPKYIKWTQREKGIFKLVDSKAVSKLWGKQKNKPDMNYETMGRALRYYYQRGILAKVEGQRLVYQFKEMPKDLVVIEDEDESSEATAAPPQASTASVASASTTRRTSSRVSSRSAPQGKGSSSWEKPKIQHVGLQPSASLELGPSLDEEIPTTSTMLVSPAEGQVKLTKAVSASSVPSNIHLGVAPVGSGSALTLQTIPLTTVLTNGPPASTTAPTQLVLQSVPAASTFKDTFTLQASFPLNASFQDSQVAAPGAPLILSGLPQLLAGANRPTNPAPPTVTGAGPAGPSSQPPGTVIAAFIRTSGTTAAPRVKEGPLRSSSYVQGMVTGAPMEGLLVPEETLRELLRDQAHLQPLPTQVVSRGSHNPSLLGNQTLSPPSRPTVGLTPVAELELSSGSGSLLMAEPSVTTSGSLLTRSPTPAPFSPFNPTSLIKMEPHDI
# Procedure, shortened: as §1
# [15] = molecular target: T9, ELK4 (Homo sapiens, UniProt P28324-2 1-405); conditions: protein: recombinant; tags: N-terminal GST; dsDNA, one strand shown
# T9 sequence: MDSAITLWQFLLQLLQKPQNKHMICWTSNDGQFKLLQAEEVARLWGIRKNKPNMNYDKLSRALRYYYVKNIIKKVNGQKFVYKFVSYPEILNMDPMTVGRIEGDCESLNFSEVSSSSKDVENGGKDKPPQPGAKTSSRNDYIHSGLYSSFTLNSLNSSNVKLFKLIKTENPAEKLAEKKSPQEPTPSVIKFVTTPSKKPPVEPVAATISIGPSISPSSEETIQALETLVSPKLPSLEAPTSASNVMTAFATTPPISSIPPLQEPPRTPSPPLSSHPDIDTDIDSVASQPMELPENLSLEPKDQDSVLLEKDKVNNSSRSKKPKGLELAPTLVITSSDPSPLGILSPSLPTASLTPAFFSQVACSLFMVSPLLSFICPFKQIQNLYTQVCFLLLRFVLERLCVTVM
# Procedure, shortened: as §1
# [16] = molecular target: T10, ETV2 (Homo sapiens, UniProt O00321 1-342); conditions: protein: recombinant; tags: N-terminal GST; dsDNA, one strand shown
# T10 sequence: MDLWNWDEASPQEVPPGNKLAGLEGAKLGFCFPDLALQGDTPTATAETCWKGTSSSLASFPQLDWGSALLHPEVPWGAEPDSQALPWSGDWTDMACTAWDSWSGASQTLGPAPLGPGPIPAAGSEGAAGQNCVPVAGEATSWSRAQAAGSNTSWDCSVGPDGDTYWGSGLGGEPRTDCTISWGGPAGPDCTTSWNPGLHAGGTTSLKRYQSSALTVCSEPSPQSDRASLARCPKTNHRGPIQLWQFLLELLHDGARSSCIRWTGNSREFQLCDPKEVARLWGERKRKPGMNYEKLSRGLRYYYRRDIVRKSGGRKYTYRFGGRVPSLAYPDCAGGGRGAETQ
# Procedure, shortened: as §1
# [17] = molecular target: T11, ELF3 (Homo sapiens, UniProt P78545 1-371); conditions: protein: recombinant; tags: N-terminal GST; dsDNA, one strand shown
# T11 sequence: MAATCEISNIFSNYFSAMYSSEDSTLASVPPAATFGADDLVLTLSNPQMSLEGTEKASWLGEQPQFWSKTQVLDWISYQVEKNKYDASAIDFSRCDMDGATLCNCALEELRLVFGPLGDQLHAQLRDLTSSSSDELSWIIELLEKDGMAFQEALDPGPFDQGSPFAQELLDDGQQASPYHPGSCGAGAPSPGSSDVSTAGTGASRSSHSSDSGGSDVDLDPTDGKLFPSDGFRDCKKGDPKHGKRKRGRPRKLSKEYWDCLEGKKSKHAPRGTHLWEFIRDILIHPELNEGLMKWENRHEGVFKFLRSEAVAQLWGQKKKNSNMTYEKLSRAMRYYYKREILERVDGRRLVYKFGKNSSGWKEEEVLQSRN
# Procedure, shortened: as §1
# [18] = molecular target: CRX (Homo sapiens, UniProt O43186 1-299); conditions: protein: recombinant; tags: N-terminal GST; dsDNA, one strand shown
# CRX, sequence (O43186 whole entry): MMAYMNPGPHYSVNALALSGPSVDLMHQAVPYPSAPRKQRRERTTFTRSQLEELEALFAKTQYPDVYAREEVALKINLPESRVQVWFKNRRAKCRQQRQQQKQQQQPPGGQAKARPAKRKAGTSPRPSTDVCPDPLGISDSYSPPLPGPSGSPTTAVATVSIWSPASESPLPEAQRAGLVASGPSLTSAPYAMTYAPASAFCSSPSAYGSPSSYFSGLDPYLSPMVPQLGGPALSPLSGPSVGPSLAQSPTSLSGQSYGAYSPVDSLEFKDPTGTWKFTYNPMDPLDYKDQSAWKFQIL
# Procedure, shortened: as §1
# [19] = molecular target: ETV1 (Homo sapiens, UniProt P50549 1-477); conditions: protein: recombinant; tags: N-terminal GST; dsDNA, one strand shown
# ETV1, sequence (P50549 whole entry): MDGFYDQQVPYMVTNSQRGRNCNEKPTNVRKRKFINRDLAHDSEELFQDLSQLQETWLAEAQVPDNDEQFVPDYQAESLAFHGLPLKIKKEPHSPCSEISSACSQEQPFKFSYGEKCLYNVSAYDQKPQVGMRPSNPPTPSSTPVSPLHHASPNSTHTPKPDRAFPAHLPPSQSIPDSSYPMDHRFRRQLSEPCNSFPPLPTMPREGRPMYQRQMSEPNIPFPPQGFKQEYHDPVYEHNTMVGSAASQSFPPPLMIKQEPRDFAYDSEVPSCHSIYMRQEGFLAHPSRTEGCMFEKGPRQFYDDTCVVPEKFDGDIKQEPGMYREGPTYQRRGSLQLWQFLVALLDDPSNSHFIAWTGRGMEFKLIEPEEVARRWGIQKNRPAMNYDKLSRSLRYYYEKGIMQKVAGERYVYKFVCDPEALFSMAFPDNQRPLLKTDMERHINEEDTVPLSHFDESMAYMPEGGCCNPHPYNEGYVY
# Procedure, shortened: as §1
sequence,measurement,setting,value
ATAGAA,binding signal,[1],"1.02 fold enrichment (6-mer frequency, TF over GST control)"
same,binding signal,[2],"1.04 fold enrichment (6-mer frequency, TF over GST control)"
same,binding signal,[3],"1.04 fold enrichment (6-mer frequency, TF over GST control)"
same,binding signal,[4],"1.06 fold enrichment (6-mer frequency, TF over GST control)"
same,binding signal,[5],"1.05 fold enrichment (6-mer frequency, TF over GST control)"
same,binding signal,[6],"1.07 fold enrichment (6-mer frequency, TF over GST control)"
same,binding signal,[7],"1.16 fold enrichment (6-mer frequency, TF over GST control)"
same,binding signal,[8],"1.08 fold enrichment (6-mer frequency, TF over GST control)"
same,binding signal,[9],"1.13 fold enrichment (6-mer frequency, TF over GST control)"
same,binding signal,[10],"1.04 fold enrichment (6-mer frequency, TF over GST control)"
same,binding signal,[11],"1.05 fold enrichment (6-mer frequency, TF over GST control)"
same,binding signal,[12],"1.93 fold enrichment (6-mer frequency, TF over GST control)"
same,binding signal,[13],"1.03 fold enrichment (6-mer frequency, TF over GST control)"
same,binding signal,[14],"1.1 fold enrichment (6-mer frequency, TF over GST control)"
same,binding signal,[15],"1.02 fold enrichment (6-mer frequency, TF over GST control)"
same,binding signal,[16],"1.01 fold enrichment (6-mer frequency, TF over GST control)"
same,binding signal,[17],"1 fold enrichment (6-mer frequency, TF over GST control)"
same,binding signal,[18],"1.28 fold enrichment (6-mer frequency, TF over GST control)"
same,binding signal,[19],"1.12 fold enrichment (6-mer frequency, TF over GST control)"
